Measured values taken from PubChem BioAssay.
Activity calls are given as the source filed them.

Assays:
[1] = test system: Plasmodium falciparum Sir2 (PF13_0152, Sir2A); experiment: Plasmodium falciparum Sir2A binding compounds – biochemical, small-molecule microarray, 635 nm fluorescence, primary screen (AID 1098); conditions: fluorescence 635 nm, higher = more signal;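 also: score merges spot fluorescence intensity with its signal-to-noise ratio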
[2] = probe aDKK1 binding to arrayed compounds – biochemical, biotinylated probe, 635/667 nm fluorescence, primary screen (AID 1099); conditions: small-molecule microarray, higher = more signal;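 also: score merges 667nm spot fluorescence with signal to noise across triplicate slides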
[3] = probe aCHRDL2 binding to arrayed compounds – biochemical, biotinylated probe, 635/667 nm fluorescence, primary screen (AID 1100); conditions: small-molecule microarray, higher = more signal
[4] = change in splice reporter luminescence, either direction, cell-based, HEK293, spliceosome inhibition project, primary screen (AID 1101); conditions: HEK293 splicing luciferase reporter, 24 h, higher = more signal, called active from +8 up or from −8 down;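 also: HEK293 cells carrying a splicing-competent luciferase reporter gene; test concentration not given here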
[5] = molecular target: Fibroblast growth factor 10 (Homo sapiens) (UniProt O15520); experiment: compounds binding fibroblast growth factor 10 – biochemical, small-molecule microarray, 635 nm fluorescence, primary screen (AID 1102); conditions: FGF10 binding, fluorescence 635 nm, higher = more signal
[6] = test system: glycogen synthase kinase-3 (GSK3A per assay name; protocol says GSK3B); experiment: compounds binding glycogen synthase kinase-3 – biochemical, small-molecule microarray, 635 nm fluorescence, GSK3A, primary screen (AID 1103); conditions: fluorescence 635 nm, higher = more signal; also: the record names both GSK3A and GSK3B
[7] = molecular target: Epidermal growth factor receptor (Homo sapiens) (UniProt P00533); experiment: compounds binding epidermal growth factor receptor – biochemical, small-molecule microarray, 635 nm fluorescence, primary screen (AID 1104); conditions: EGFR binding, higher = more signal;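 also: score merges 667 nm emission intensity with spot signal to noise over triplicate slides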
[8] = molecular target: Follistatin-related protein 3 (Homo sapiens) (UniProt O95633); experiment: compounds binding follistatin-related protein 3 – biochemical, small-molecule microarray, 635 nm fluorescence, primary screen (AID 1105); conditions: FSTL3 binding, higher = more signal;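 also: score merges emission near 667 nm and signal to noise per printed spot across three slides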
[9] = molecular target: Dickkopf-related protein 1 (Homo sapiens) (UniProt O94907); experiment: small molecules binding DKK1 protein – biochemical, small-molecule microarray, 635 nm fluorescence scan, primary screen (AID 1106); conditions: higher = more signal;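 also: score merges emission near 667 nm with signal to noise over three replicate slides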
[10] = test system: Inhibin beta A chain (activin A); experiment: small molecules binding activin A – biochemical, small-molecule microarray, 635 nm fluorescence scan, primary screen (AID 1107); conditions: INHBA, higher = more signal;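 also: mouse activin A protein probed at 4.33 µg/mL on printed slides; score merges bound-protein fluorescence near 667 nm with spot signal-to-noise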
[11] = test system: Human papillomavirus type 1a protein E7 (residues 44-93); experiment: small molecules binding HPV E7 44-93 – biochemical, small-molecule microarray, residues 44-93, 635 nm fluorescence, primary screen (AID 1108); conditions: fluorescence 635 nm, higher = more signal;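 also: E7 fragment applied at 1 µg/mL in TBST for 1 h at 4 C; score combines spot fluorescence with its signal to noise ratio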
[12] = hepatitis C replication reporter changes, two-sided – Huh7 cells, luciferase reporter, HCV replication inhibitor project, primary screen (AID 1109); conditions: Huh7 HCV replicon luciferase reporter, 48 h; higher = more signal;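 also: huh7 hepatoma cells harbouring a luciferase neomycin HCV replicon reporter; luciferase luminescence as measure of HCV replicon replication; test concentration not given here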
[13] = molecular target: Left-right determination factor 2 (Homo sapiens) (UniProt O00292); experiment: small molecules binding LEFTY2 protein – biochemical, small-molecule microarray, 635 nm fluorescence scan, primary screen (AID 1110); conditions: higher = more signal
[14] = molecular target: Calmodulin-1 (Homo sapiens) (UniProt P0DP23); experiment: small molecules binding calmodulin-1 with EGTA – biochemical, small-molecule microarray, Cy5-labelled CALM1, profiling panel (AID 1111); conditions: Cy5-CALM1 binding fluorescence, higher = more signal;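 also: labelled calmodulin applied in Tris saline Tween buffer holding calcium plus EGTA and DTT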
[15] = molecular target: Calmodulin-1 (Homo sapiens) (UniProt P0DP23); experiment: small molecules binding Ca-loaded calmodulin-1 – biochemical, small-molecule microarray, Cy5-labelled CALM1, plus calcium, artefact control for SMM control-protein annotation, profiling panel (AID 1112); conditions: Cy5-CALM1 binding fluorescence, higher = more signal;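 also: score merges spot fluorescence with signal to noise from triplicate slides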
[16] = probe aWnt5a binding to arrayed compounds – biochemical, biotinylated probe, 635/667 nm fluorescence, primary screen (AID 1113); conditions: small-molecule microarray, higher = more signal;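 also: score merges 667 nm fluorescence intensity with signal-to-noise per printed feature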
[17] = probe aShh binding to arrayed compounds – biochemical, biotinylated probe, 635/667 nm fluorescence, primary screen (AID 1114); conditions: small-molecule microarray, higher = more signal;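 also: probe is biotin-labelled aShh protein from a stem cell growth factor screen; measures binding of labelled protein to compounds printed on the slide; score merges feature fluorescence at 667 nm with signal-to-noise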
[18] = probe aNog binding to arrayed compounds – biochemical, biotinylated probe, 635/667 nm fluorescence, primary screen (AID 1115); conditions: small-molecule microarray, higher = more signal;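 also: probe is biotinylated aNog protein used at 0.15 µg/mL for 1 h at 4 C; z-score combines 667 nm fluorescence of each spot with its signal to noise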
[19] = molecular target: Torsin-1A-interacting protein 1 (Homo sapiens) (UniProt Q5JTV8); experiment: compound microarray binding of lysate hLAP1 – cell lysate, small-molecule microarray, COS7 lysate, 635/667 nm fluorescence, primary screen (AID 1116); conditions: 635 nm fluorescence, higher = more signal
[20] = molecular target: Alpha-bungarotoxin (Bungarus multicinctus) (UniProt P60615); experiment: compounds binding labelled alpha-BTX control protein – biochemical, small-molecule microarray, Alexa647 label, 635/667 nm fluorescence, artefact control for SMM control protein annotation, profiling panel (AID 1117); conditions: alpha-BTX-A647 binding fluorescence, higher = more signal
Sequence of Alpha-bungarotoxin (Bungarus multicinctus) (P60615 whole entry, looked up): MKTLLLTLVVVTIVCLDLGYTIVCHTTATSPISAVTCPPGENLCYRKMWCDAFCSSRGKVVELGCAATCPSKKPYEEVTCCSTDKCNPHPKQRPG

Sequence of Torsin-1A-interacting protein 1 (Homo sapiens) (Q5JTV8 whole entry, looked up): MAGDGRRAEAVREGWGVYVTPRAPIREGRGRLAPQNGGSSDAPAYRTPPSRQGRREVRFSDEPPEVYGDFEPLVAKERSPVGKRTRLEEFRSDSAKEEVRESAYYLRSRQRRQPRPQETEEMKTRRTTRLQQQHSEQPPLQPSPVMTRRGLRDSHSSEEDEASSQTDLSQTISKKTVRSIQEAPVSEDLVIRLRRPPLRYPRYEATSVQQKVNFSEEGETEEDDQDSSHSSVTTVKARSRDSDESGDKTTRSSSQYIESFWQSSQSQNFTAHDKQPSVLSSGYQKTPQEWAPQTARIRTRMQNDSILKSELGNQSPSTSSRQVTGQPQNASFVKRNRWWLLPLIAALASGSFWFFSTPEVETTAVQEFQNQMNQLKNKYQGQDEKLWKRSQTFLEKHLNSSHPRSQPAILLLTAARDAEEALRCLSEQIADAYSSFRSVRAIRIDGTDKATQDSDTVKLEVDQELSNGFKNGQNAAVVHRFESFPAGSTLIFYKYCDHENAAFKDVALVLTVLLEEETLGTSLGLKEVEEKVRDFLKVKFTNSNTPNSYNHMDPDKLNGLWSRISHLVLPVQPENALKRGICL
Sequence of Fibroblast growth factor 10 (Homo sapiens) (O15520 whole entry, looked up): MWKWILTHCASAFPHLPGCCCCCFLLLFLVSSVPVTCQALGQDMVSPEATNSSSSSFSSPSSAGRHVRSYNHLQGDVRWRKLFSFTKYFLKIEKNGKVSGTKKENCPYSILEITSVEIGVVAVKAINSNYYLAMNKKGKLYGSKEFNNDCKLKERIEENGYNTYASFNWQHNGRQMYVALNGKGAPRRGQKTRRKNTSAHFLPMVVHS
Sequence of Left-right determination factor 2 (Homo sapiens) (O00292 whole entry, looked up): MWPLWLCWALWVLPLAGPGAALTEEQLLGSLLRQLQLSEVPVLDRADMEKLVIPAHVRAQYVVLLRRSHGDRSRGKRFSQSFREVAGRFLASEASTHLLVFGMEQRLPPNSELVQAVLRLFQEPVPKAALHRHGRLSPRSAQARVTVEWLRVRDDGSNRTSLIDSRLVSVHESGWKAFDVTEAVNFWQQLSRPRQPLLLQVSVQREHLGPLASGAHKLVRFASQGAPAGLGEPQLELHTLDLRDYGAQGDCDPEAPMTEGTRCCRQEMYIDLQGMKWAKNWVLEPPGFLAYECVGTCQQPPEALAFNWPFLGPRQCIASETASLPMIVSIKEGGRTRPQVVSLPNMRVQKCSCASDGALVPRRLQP
Sequence of Follistatin-related protein 3 (Homo sapiens) (O95633 whole entry, looked up): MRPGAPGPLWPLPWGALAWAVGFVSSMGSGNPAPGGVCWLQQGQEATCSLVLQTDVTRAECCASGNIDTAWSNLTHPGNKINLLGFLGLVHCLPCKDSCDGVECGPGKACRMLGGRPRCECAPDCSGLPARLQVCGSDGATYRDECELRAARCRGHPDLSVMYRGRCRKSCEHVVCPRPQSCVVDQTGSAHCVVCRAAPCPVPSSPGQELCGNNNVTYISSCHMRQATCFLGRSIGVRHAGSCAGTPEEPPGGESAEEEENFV
Sequence of Epidermal growth factor receptor (Homo sapiens) (P00533 whole entry, looked up): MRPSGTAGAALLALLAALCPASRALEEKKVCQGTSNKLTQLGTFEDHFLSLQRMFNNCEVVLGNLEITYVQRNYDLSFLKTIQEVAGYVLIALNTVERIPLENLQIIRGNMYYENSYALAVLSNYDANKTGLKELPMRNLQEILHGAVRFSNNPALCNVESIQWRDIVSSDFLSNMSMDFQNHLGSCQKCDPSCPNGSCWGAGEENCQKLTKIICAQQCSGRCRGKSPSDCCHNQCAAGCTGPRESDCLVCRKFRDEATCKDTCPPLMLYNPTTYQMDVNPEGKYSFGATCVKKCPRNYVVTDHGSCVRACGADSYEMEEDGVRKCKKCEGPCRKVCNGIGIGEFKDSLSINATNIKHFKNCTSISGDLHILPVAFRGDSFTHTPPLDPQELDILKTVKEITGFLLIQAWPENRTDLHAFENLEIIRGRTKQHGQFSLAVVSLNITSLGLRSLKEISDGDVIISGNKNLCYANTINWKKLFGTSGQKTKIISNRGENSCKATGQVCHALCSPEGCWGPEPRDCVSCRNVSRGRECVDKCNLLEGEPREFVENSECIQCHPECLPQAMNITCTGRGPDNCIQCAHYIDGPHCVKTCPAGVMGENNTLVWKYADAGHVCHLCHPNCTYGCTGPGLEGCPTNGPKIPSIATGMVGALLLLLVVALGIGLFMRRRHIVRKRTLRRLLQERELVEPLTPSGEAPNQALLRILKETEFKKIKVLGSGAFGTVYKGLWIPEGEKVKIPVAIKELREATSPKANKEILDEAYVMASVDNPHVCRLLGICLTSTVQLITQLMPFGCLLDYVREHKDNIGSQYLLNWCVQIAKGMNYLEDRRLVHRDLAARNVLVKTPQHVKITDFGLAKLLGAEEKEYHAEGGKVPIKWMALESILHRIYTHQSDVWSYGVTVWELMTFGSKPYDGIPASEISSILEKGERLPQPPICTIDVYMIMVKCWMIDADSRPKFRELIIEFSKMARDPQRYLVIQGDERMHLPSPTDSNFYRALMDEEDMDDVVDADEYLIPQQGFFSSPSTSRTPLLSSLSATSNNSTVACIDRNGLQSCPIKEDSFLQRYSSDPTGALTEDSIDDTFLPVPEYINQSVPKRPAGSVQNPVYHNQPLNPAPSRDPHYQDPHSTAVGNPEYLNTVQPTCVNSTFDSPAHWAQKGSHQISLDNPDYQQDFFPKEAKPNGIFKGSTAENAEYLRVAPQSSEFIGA
Sequence of Dickkopf-related protein 1 (Homo sapiens) (O94907 whole entry, looked up): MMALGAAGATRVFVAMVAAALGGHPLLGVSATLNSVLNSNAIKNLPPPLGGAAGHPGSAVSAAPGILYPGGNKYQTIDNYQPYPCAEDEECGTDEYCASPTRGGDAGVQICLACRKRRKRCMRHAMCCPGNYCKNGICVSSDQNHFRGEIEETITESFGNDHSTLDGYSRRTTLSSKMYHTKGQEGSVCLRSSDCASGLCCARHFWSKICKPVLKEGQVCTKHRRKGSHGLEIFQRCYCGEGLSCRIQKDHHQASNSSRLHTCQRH

Structure (SMILES)	composite z-score [1]	composite z-score [2]	composite z-score [3]	z-score [4]	composite z-score [5]	composite z-score [6]	composite z-score [7]	composite z-score [8]	composite z-score [9]	composite z-score [10]	composite z-score [11]	z-score [12]	composite z-score [13]	composite z-score [14]	composite z-score [15]	composite z-score [16]	composite z-score [17]	composite z-score [18]	composite z-score [19]	composite z-score [20]
[N-]=[N+]=NCc1ccccc1[C@H]1OC(c2ccc(OCCCO)cc2)=N[C@@]1(CCS(=O)(=O)c1ccccc1)C(=O)NCc1ccccc1	1.26	1.65	0.743	0.118 (inactive)	1.06	1.29	0.333	0.819	-0.0778	0.447	1.4	-2.04	0.115	1.65	0.84	0.0253	0.14	0.543	0.804	2.15
COCCOC(=O)N1C(=O)[C@@]2(c3cc(C#CCNC(N)=O)ccc31)[C@H](c1ccc(O)cc1)N1[C@H](c3ccccc3)[C@H](c3ccccc3)OC(=O)[C@H]1[C@@H]2C(=O)N1CCN(c2ncccn2)CC1	1.55	0.607	0.762	0.41 (inactive)	0.811	0.907	0.279	0.751	0.0805	0.311	0.855	-1.3	0.315	2.03	0.762	-0.219	1.78	-0.48	1.82	1.52
C=C(/C(=C/C[C@@H](OC(C)=O)c1ccc(CO)o1)c1cc(C(=O)OC)ccc1OC)C(C)C	0.12	-0.22	-0.256	0.227 (inactive)	1.02	0.469	-0.132	0.347	0.251	0.995	0.443	-0.9	0.192	0.189	-0.657	0.0251	0.216	0.141	-0.144	-0.0861
Cc1ccc([C@H]2C(C(=O)O)=C[C@@H](C(C)(C)C)N2S(=O)(=O)c2ccc(C)cc2)cc1	1.03	1.05	1.06	0.0856 (inactive)	1.1	1.31	0.0496	1.17	-0.591	0.265	1.41	0.0372	0.326	1.94	0.516	0.058	0.348	1.34	1.4	1.43
O=C(N1CCOCC1)[C@@]1(CCS(=O)(=O)c2ccccc2)N=C(c2ccc(OCCCO)cc2)O[C@H]1c1ccccc1	1.64	1.42	1.33	2.21 (inactive)	0.646	1.22	-0.412	0.424	-0.383	0.382	1.1	-0.892	-0.563	2.58	1.33	-0.0084	-0.0441	-0.273	1.85	2.84
CC(C)OC(=O)CC(=O)CC(O)c1ccc([N+](=O)[O-])cc1 (stereo not given)	0.541	0.749	1.14	0.162 (inactive)	0.314	0.132	-0.41	0.198	-0.953	0.527	1.13	-0.601	-0.698	-0.759	-0.833	0.093	0.163	0.431	0.47	-0.292
